ABCB6 inh MLPCN = blocks the human ABCB6 transporter; Q9NP58; K562-ABCB6 porphyrin accumulation, flow cytometry, 1 h; active compounds read low; fluorescence ratio to DMSO, % at 10 µM; 360,000 tested, 0.19% active; AID 602162;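 active = fluorescence ratio to DMSO below 75%, the collection mean minus 3 SD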;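 note: signal is porphyrin accumulated inside mitochondria; 100% equals median channel fluorescence of DMSO control wells; lower ratio means ABCB6 inhibition with less porphyrin fluorescence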
Granule exo inh = blocks lytic granule exocytosis. 360,000 tested, 0.66% active. AID 651702. TALL-104 LAMP-1 surface exposure, flow cytometry; cells stimulated with thapsigargin and PMA. inhibition, % at 10 µM;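 active = inhibition above about 55%, limit read from the data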
Myeloid diff 2 = myeloid differentiation induction | ER-HoxA9 myeloid progenitors, lysozyme-GFP differentiation, flow cytometry | calls only at 10 µM | 360,000 tested, 1% active | AID 624256;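 active = normalized GFP-positive differentiation at or above the plate's own cutoff, the solvent-only control mean plus 3 SD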;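 note: cells exposed to compound for four days before flow analysis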
Active calls of the source: *; i = inactive; u = inconclusive; x = not tested or not shown; + = active, no number. In the library only some 1.8% were active in any assay of this set; here they are far more common.

SMILES | ABCB6 inh MLPCN | Granule exo inh | Myeloid diff 2
Cc1cc(C)nc(-n2nc(C)cc2NC(=O)CN2CCC(C)CC2)n1 | i | -3 | +
CCCCCCN1C[C@H](n2cc(-c3ccc(F)cc3)nn2)[C@@H](O)C[C@@H]1c1ccccc1 | 94 | 1 | i
COc1cccc(-c2cc(NC=O)c3ncc(-c4ccc(OC)c(OC)c4)n3c2)c1 | 105 | 11 | x
CN(C)c1ccc(/C=C(\C#N)C(=O)Nc2nc3c(s2)CCN(Cc2ccccc2)C3)cc1 | 284 | 3 | +
O=C(OCc1c(-c2ccccc2)ncc2ccccc12)N1CCOCC1 | 89 | -5 | i
Cc1ccnc(N/C=C(\C#N)c2nc(-c3cccc(Br)c3)cs2)c1 | 220 | -1 | +
CC(C)(C)NC(=O)CN(C(=O)CNS(=O)(=O)c1ccc(Cl)cc1)c1ccc2c(c1)OCCO2 | 93 | 15 | i
O=C(NCCc1ccccc1F)c1cccc2cccnc12 | 108 | -1 | +
COc1ccc(-n2c(O)c(/C=N/NS(=O)(=O)c3cc(C)ccc3C)c3ccccc3c2=O)cc1OC | 304 | -5 | +
CCOC(=O)CCCCCC(=O)Nc1ccc2c(c1)C(=O)N([C@@H](C)CO)C[C@@H](C)[C@H](CN(C)S(=O)(=O)c1cccs1)OCCCC[C@H](C)O2 | 99 | -4 | i
COc1ccccc1CNCC(O)(c1ccc(F)cc1)c1ccc(F)cc1 | 95 | 37 | i
O=C1N/C(=C/c2ccc(N3CCOCC3)cc2)C(=O)N1Cc1ccc(F)cc1 | 101 | 4 | i
O=C(Cc1ccsc1)Nc1ccc(S(=O)(=O)C(F)F)cc1 | 97 | -7 | i
Cc1cccc(-c2ccc3[nH]c4c(c3c2)CCN2C[C@H]3[C@H](C)ON(C)[C@H]3C[C@@H]42)c1 | 102 | 0 | i
COc1ccccc1C=NN=Cc1ccccc1OC | 95 | -5 | i
COC(=O)c1ccccc1NC(=O)[C@@H]1CCC(=O)N1C1OC(=O)c2c1ccc(OC)c2OC (some centres undefined) | 98 | -6 | +
O=C(COC(=O)c1ccccc1OCc1ccc(Cl)cc1)NCC1CCCO1 (centres undefined) | 96 | -23 | i
COc1ccc(-c2noc(-c3csc([C@@H]4O[C@H](CO)[C@H](O)[C@H](O)[C@H]4O)n3)n2)cc1OC | 96 | 3 | i
COc1ccccc1NS(=O)(=O)c1ccc(C(=O)NCCCN2CCCC2=O)cc1 | 99 | 6 | i
Nc1ccc(-n2c(N)c(C(=O)NCc3ccc4c(c3)OCO4)c3nc4ccccc4nc32)cc1 | 91 | -5 | u
O=C(NC1CCCC1)C(c1ccc(F)cc1)N(C(=O)c1csnn1)C1CC1 (centres undefined) | 101 | 36 | i
O=C(C1=C[C@@H](c2ccc(C(F)(F)F)cc2)C[C@@H](OCc2ccc(CO)cc2)O1)N1CCN(Cc2ccccc2)CC1 | 98 | -2 | i
CCN(Cc1ccccc1)C(=O)c1cccc(S(=O)(=O)N2CCN(c3ccccc3)CC2)c1 | 98 | -4 | +
CC1(C)NC(=O)N(CC(O)CN(c2ccccc2)S(=O)(=O)c2ccccc2[N+](=O)[O-])C1=O (centres undefined) | 103 | -4 | i
C[C@@H]1CN([C@@H](C)CO)S(=O)(=O)c2ccc(Br)cc2O[C@H]1CN(C)Cc1ccc(-c2ccccc2)cc1 | 98 | 4 | i
SMILES | ABCB6 inh MLPCN | Granule exo inh | Myeloid diff 2
O=C(C1CCC(=O)N(C2CCCC2)C1)N1CCC(Oc2cccc(F)c2)CC1 (centres undefined) | 99 | 2 | +
CN=CC1=C(O)c2ccccc2C1=O | 102 | -1 | i
CCCCN1C(=O)/C(=C/C=C2\Oc3ccccc3N2CC)SC1=S | i | 0 | +
Cc1cc(C)n2c(Nc3ccc4c(c3)OCCO4)c(CC(C)C)nc2n1 | 100 | -4 | i
CCCNC(=O)c1ccc2c(=O)c(O)c(-c3ccc(C)cc3)[nH]c2c1 | 94 | -7 | i
CCN(CC)c1ccc(/C=C(\C#N)C(N)=S)cc1 | 113 | 7 | +
O=S(=O)(NCc1ccccc1)NCc1ccccc1F | 96 | -8 | i
CC1CCC(NC(=O)CCS(=O)(=O)c2ccc3c(c2)CCN3C(=O)C2CC2)CC1 (centres undefined) | 103 | -4 | +
Fc1cccc(Cc2c(-c3cccc(Cl)c3)nc3c4ccccc4ccn23)c1 | 96 | -3 | i
O=[N+]([O-])c1ccc(N/N=C/c2sc(N3CCOCC3)nc2-c2ccccc2)c(S(=O)(=O)Nc2ccccc2Cl)c1 | i | 2 | i
COc1cccc(/C=C2\C(=O)C(=O)c3ccccc32)c1 | 108 | 7 | +
Cc1cc(C)cc(NC(=O)CCC(=O)Nc2nnc(C(C)C)s2)c1 | 93 | 2 | +
COc1ccc(Cn2nnnc2C(c2cccs2)N2CCN(c3ccccc3)CC2)cc1 (centres undefined) | 98 | -5 | i
S=c1nc(Cc2ccccc2)[nH]c2ccccc12 | 111 | -17 | +
O=C1NC[C@@H](CCCCN2C[C@H](Cc3ccc(O)cc3)N(Cc3ccccc3)C(=O)C2=O)N(CCC2CCCCC2)C1=O | 98 | -1 | i
O=[N+]([O-])c1ccc(/C=N/N=C/c2ccc([N+](=O)[O-])o2)o1 | 199 | 63* | u
COc1ccc(CC(=O)N[C@@H](CCSC)C(=O)N2CCC3(CC2)NCCc2[nH]cnc23)cc1 | 91 | 19 | i
CCOC(=O)N1CCN(C(=O)c2ccc3c(=O)n(Cc4ccccc4OC)c(=S)[nH]c3c2)CC1 | 87 | -2 | i
O=[N+]([O-])c1cc(C2Nc3cccc4cccc(c34)N2)ccc1Cl | 98 | 10 | +
O=C(CNc1cccc2ccccc12)N/N=C/c1ccc([N+](=O)[O-])o1 | 107 | -1 | i
Cc1ccnn1CC(=O)N/N=C/c1ccc([N+](=O)[O-])s1 | 93 | 1 | +
Cc1ccc(-c2nc3ccccc3[nH]2)s1 | 96 | 2 | i
CC(C)(C)c1ccc(S(=O)(=O)N2CC(C(=O)O)Oc3ccc(Cl)cc32)cc1 (centres undefined) | 98 | -5 | i
CC1CCN(S(=O)(=O)c2ccc(N/N=C(/C#N)C(N)=O)cc2)CC1 | 99 | 1 | i
FC(F)(F)c1ccc(C2[C@H]3CN(Cc4cccnc4)[C@H](c4ccccc4)C34CC2(c2cccnc2)C4)cc1 (some centres undefined) | 93 | 5 | i
SMILES | ABCB6 inh MLPCN | Granule exo inh | Myeloid diff 2
OC1c2cc(Cl)ccc2-c2c(Cl)cc(Cl)cc21 (centres undefined) | 100 | -2 | i
Clc1ccc2nc(-c3ccco3)c(Cc3ccccc3)n2c1 | 98 | 46 | i
O=C(Cc1cc(=O)[nH][nH]1)N/N=C/c1c(Cl)cccc1Cl | 97 | -6 | i
CCCCN(C=O)c1c(CC)nc2ccc(C(=O)NCc3ccc4c(c3)OCO4)cn12 | 98 | 2 | i
COc1cc(CN2CCNC(=O)C2CC(=O)O)cc(OC)c1 (centres undefined) | 104 | -2 | i
Oc1ccc(C[C@H]2CNCCN2CC2CCCCC2)cc1 | 99 | -1 | i
COCC(=O)N(C)C[C@H]1N[C@@](Cc2ccccc2)(C(=O)OC)[C@H]2C(=O)N(Cc3ccccc3)C(=O)[C@@H]12 | 97 | -1 | i
CN1CCc2c(sc3c2c(=O)n(-c2ccc(Cl)cc2)c2nncn32)C1 | 100 | 1 | i
